Active and inactive are the calls of the source. Cut-off read from the data, not from the text of the source: active = IC50 below about 9 µM; inactive = the rest.

Usually IC50 stands for the concentration at which inhibition is half-maximal.

For the assay, the system named is Ba/F3 Cytotoxicity. The assay is described as follows: JAK2V617F project follow-up: kinase, reporter, cytotoxicity – HEL and Ba/F3 cells, late-stage follow-up (AID 2165). The note with it: JAK2V617F panel: kinase, IRF1 reporter.
Regarding `Cc1cccc(OCC(=O)Nc2cc(C)c(C)cc2O)c1`, the IC50 is > 40 µM (inactive).

On to `Cc1[nH]c(=O)c(C(=O)/C=C/c2ccccc2)c2c1CCCC2`, for which the IC50 is 0.89 µM (active).

On to `Cc1[nH]c(=O)c(C(=O)/C=C/c2ccccc2F)c2c1CCCC2`, for which the IC50 is 0.43 µM (active).

In the case of `Cc1ccc(O)c(NC(=O)COc2ccc(C)c(C)c2)c1`, the IC50 is 5.02 µM (active).

`Cc1[nH]c(=O)c(C(=O)C=Cc2ccc(I)cc2)c2c1CCCC2`: the IC50 is > 40 µM (inactive).

As to `Cc1cccc(OCC(=O)Nc2cccc(C)c2C)c1`, the IC50 was > 40 µM (inactive).

As for `COc1cc2ncnc(Nc3ccc(OC(F)(F)F)cc3)c2cc1OC`, the IC50 was > 40 µM (inactive).

Turning to `C/C(=C\c1ccccc1F)C(=O)c1c(C)cc(C)[nH]c1=O`, the IC50 is > 40 µM (inactive).

Take `COc1ccc(C=CC(=O)c2c3c(c(C)[nH]c2=O)CCCC3)cc1`: the IC50 is 4.38 µM (active).

For the molecule `Cc1ccc(O)c(NC(=O)COc2ccc(I)cc2)c1`, the IC50 is 0.0269 µM (active).

Regarding `O=C(C=Cc1ccccc1F)c1c(-c2ccccc2)c2ccccc2[nH]c1=O`, the IC50 was 0.37 µM (active).

Consider `COc1cc2ncnc(Nc3ccc(F)c(F)c3)c2cc1OC`, for which the IC50 was > 40 µM (inactive).

Turning to `N#C/C(=C\c1ccc(O)c(O)c1)C(=O)NCCc1ccccc1`, the IC50 was 0.3 µM (active).

With `Cc1cccc(OCC(=O)Nc2ccc(O)cc2)c1`, the IC50 was 6.62 µM (active).

With `COc1cc2ncnc(Nc3cccc(Br)c3)c2cc1OC`, the IC50 is > 40 µM (inactive).

Regarding `Cc1nnc(NC(=O)COc2ccccc2)s1`, the IC50 is > 40 µM (inactive).

For `CCC(C)c1ccc(OCC(=O)Nc2cc(C)ccc2O)cc1` (stereo not drawn), the IC50 was 6.47 µM (active).

As for `COc1ccccc1/C=C/C(=O)c1c2c(c(C)[nH]c1=O)CCCC2`, the IC50 is 1.06 µM (active).

For the molecule `Cc1ccc(O)c(NC(=O)COc2ccc(Br)cc2)c1`, the IC50 is 2.43 µM (active).

Take `Cc1[nH]c(=O)c(C(=O)C=Cc2ccccc2Cl)c2c1CCCC2`: the IC50 was 0.16 µM (active).

Take `COCCOc1cc2ncnc(Nc3cccc(C#Cc4ccc(-c5ccccc5)cc4)c3)c2cc1OCCOC`: the IC50 is > 40 µM (inactive).

`Cc1[nH]c(=O)c(C(=O)C=Cc2ccc(Cl)cc2Cl)c2c1CCCC2`: the IC50 was 1.45 µM (active).

Consider `CCOc1cc2ncnc(Nc3cccc(Br)c3)c2cc1OCC`, for which the IC50 was 3.16 µM (active).

As for `Cc1ccc(O)c(NC(=O)COc2cccc3ccccc23)c1`, the IC50 was 1.95 µM (active).

With `Cc1ccc(O)c(NC(=O)COc2cc(C)ccc2C)c1`, the IC50 was 1.36 µM (active).

Take `COc1cc2ncnc(Sc3ccc(Cl)cc3)c2cc1OC`: the IC50 is > 40 µM (inactive).

For `COc1ccc(C)cc1NC(=O)Nc1ccc(Br)cn1`, the IC50 was > 40 µM (inactive).

As to `N#Cc1ccccc1NC(=O)COc1ccc2c(c1)OCO2`, the IC50 is > 40 µM (inactive).

For `COCCOc1cc2ncnc(Nc3cccc(C#Cc4ccc(O)cc4)c3)c2cc1OCCOC`, the IC50 is 3.68 µM (active).

In the case of `Cc1ccc(O)c(NC(=O)COc2ccc(F)cc2)c1`, the IC50 was 0.0825 µM (active).

As to `Cc1cccc(OCC(=O)Nc2cccc(O)c2)c1`, the IC50 is > 40 µM (inactive).

With `COc1ccc(OCC(=O)Nc2cc(C)ccc2O)cc1`, the IC50 was 2.01 µM (active).

For the molecule `Clc1cccc(Nc2ncnc3ccccc23)c1`, the IC50 was > 40 µM (inactive).

As to `COc1cc(/C=C(\C#N)C(N)=O)cc(CSc2nc3ccccc3s2)c1O`, the IC50 is 7.61 µM (active).

Regarding `Cc1cc2ncc(-c3ccc(O)c(O)c3)nc2cc1C`, the IC50 is 0.36 µM (active).

With `Cc1[nH]c(=O)c(C(=O)C=Cc2ccc(Br)cc2)c2c1CCCC2`, the IC50 was 2.57 µM (active).

In the case of `COc1cc2ncnc(NC3CCCCC3)c2cc1OC`, the IC50 is > 40 µM (inactive).

On to `O=C(NCCc1cccnc1)C1CCC(=O)N(CCc2cccc(F)c2)C1` (stereo not drawn), for which the IC50 was > 40 µM (inactive).

The record behind these values is PubChem BioAssay AID2165 (The Scripps Research Institute Molecular Screening Center, 2009).
